This note sets out measurements from PubChem BioAssay (NCATS).

Results filed as inconclusive are left out. Where a call stands in place of a potency, no number is given. Active and inactive are the calls of the source. Calls come from the whole dose curve; as a rule, active = well fitted curve in the direction sought with a large enough effect; inconclusive = small, poorly fitted or top-dose-only effect, or another doubt; inactive = no such curve, though single readings can be large; an effect the other way counts as inactive or inconclusive.
Potency is the fitted concentration of half-maximal effect.

One experiment is described as follows: qHTS for differential inhibitors of proliferation of Plasmodium falciparum line D10 (AID 1877).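 Note: parasites grown with compound for 72 h before DNA staining.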 The following applies: series mostly up to 28.7 µM. A general note: qHTS replaces the single test concentration by a dilution series.
With `CC(N)=NCCCC(N)C(=O)O` (stereo unspecified), the Potency result is “inactive”.
The same measure, in the same setting: with `Cc1cn([C@H]2C[C@@H](N=[N+]=[N-])[C@@H](CO)O2)c(=O)[nH]c1=O` the entry was “inactive”.
Regarding `CN=C(N)NCCCC(N)C(=O)O` (stereo unspecified), the Potency entry is “inactive”.
Same read-out and setting: with `COc1c2c(nc3ccccc13)OC(C(C)(O)CO)C2` (stereo unspecified) the entry was “inactive”; with `CN1C2CC(OC(=O)C(CO)c3ccccc3)CC1C1OC12` (stereo unspecified), “inactive”; with `CC(C)C1NC(=O)[C@H](CCCCN)NC(=O)[C@@H](Cc2c[nH]c3ccccc23)NC(=O)[C@H](Cc2ccc(O)cc2)NC(=O)[C@H](C)N(C)C(=O)[C@H](Cc2ccccc2)NC1=O` (stereo partly specified), “inactive”.
For the compound `NCCC(=O)NCCc1cnc[nH]1`, the Potency entry was “inactive”.
With `O=C(Cc1ccc(Cl)c(Cl)c1)OCCN1CCCC1`, the Potency entry was “inactive”.
`NC(=O)C1=CN(C2OC(COP(=O)(O)OP(=O)(O)OC[C@H]3O[C@@H](n4cnc5c(N)ncnc54)[C@H](OP(=O)(O)O)[C@H]3O)C(O)C2O)C=CC1` (stereo partly specified): the Potency result was “inactive”.
As to `CC(=O)[C@@]1(O)CC[C@H]2C3CCC4=CC(=O)CC[C@]4(C)C3CC[C@@]21C` (stereo partly specified), the Potency result is “inactive”.
Same read-out and setting: with `OC[C@H]1O[C@@H](n2cnc3c(NCCc4ccccc4)ncnc32)[C@H](O)[C@H]1O` the entry was “inactive”; with `CCCCCCCCCCCCCCC/C=C/[C@@H](O)[C@H](NC(=O)CCCCCCCCCCCCC)OC` (tested in a mixture with another compound), “inactive”.
Turning to `CNc1ncnc2c1ncn2[C@@H]1O[C@H](CO)[C@H](O)[C@H]1O`, the Potency entry is “inactive”.
Still for that read-out and setting: the result for `NCCNC(=O)c1ccc(Cl)cc1` reads “inactive”; that for `NC(=NCCC[C@H](N)C(=O)O)NO`, “inactive”; that for `OC[C@H]1O[C@@H](n2cnc3c(Nc4ccccc4)ncnc32)[C@H](O)[C@H]1O`, “inactive”.
On the same count and under the same terms, with `N[C@H](Cc1ccc(O)c(O)c1)C(=O)O` the entry was “inactive”; with `NC(=S)c1ccc[n+]([C@@H]2O[C@@H](COP(=O)([O-])OP(=O)(O)OC[C@H]3O[C@@H](n4cnc5c(N)ncnc54)[C@H](OP(=O)(O)O)[C@H]3O)C(O)C2O)c1` (stereo partly specified), “inactive”.
Consider `O=C(O)CC[C@H](NC(=O)c1ccccc1C(=O)O)C(=O)O`, for which the Potency entry is “inactive”.
Consider `NCC1OC(O[C@@H]2[C@H](O)[C@@H](OC3C(O)C(N)CC(N)C3OC3OC(CO)C(O)C(O)C3N)O[C@@H]2CO)C(N)C(O)C1O` (stereo partly specified), for which the Potency entry was “inactive”.
Still for that read-out and setting: the result for `COc1cc(=O)n(C)c2c(OCC(O)C(C)(C)O)cccc12` (stereo unspecified) reads “inactive”.
Turning to `C[C@]12CCC(=O)C=C1CC[C@@H]1C2[C@@H](O)C[C@@]2(C)[C@H]1CC[C@]2(O)C(=O)CO` (stereo partly specified), the Potency result was “inactive”.
The same measure, in the same setting: the result for `CN1C(=O)CCC1c1cccnc1` (stereo unspecified) reads “inactive”; that for `N=C(N)SCCc1cccc(CCSC(=N)N)c1`, 10 µM (active); that for `Nc1nc(SCc2ccc([N+](=O)[O-])cc2)c2ncn([C@@H]3O[C@H](CO)[C@H](O)[C@H]3O)c2n1`, “inactive”.

A further experiment can be described thus: qHTS for differential inhibitors of proliferation of Plasmodium falciparum line Dd2 (AID 1882). Note: nearly all actives have a fitted effect of over 65% in size. The conditions noted are these: Potency: Plasmodium falciparum Dd2 proliferation inhibition; series mostly up to 28.7 µM. The method in brief: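 SYBR Green I DNA fluorescence read-out, ex 485/em 535 nm. Signals were normalized to 0.29 uM artemisinin and DMSO wells, then corrected using vehicle-only plates flanking each stack. Parasite growth ran 72 h in erythrocytes before lysis.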
For `CNC(=O)[C@H]1O[C@@H](n2cnc3c(NCc4cccc(I)c4)ncnc32)[C@H](O)[C@H]1O`, the Potency entry was “inactive”.
The same measure, in the same setting: the result for `CC(N)=NCCCC(N)C(=O)O` (stereo unspecified) reads “inactive”; that for `Cc1cn([C@H]2C[C@@H](N=[N+]=[N-])[C@@H](CO)O2)c(=O)[nH]c1=O`, “inactive”.
Still for that read-out and setting: the result for `CN=C(N)NCCCC(N)C(=O)O` (stereo unspecified) reads “inactive”; that for `COc1c2c(nc3ccccc13)OC(C(C)(O)CO)C2` (stereo unspecified), “inactive”.
For `CN1C2CC(OC(=O)C(CO)c3ccccc3)CC1C1OC12` (stereo unspecified), the Potency result is “inactive”.
On the same count and under the same terms, with `CC(C)C1NC(=O)[C@H](CCCCN)NC(=O)[C@@H](Cc2c[nH]c3ccccc23)NC(=O)[C@H](Cc2ccc(O)cc2)NC(=O)[C@H](C)N(C)C(=O)[C@H](Cc2ccccc2)NC1=O` (stereo partly specified) the entry was “inactive”.
Still for that read-out and setting: the result for `NCCC(=O)NCCc1cnc[nH]1` reads “inactive”; that for `O=C(Cc1ccc(Cl)c(Cl)c1)OCCN1CCCC1`, “inactive”.
As for `NC(=O)C1=CN(C2OC(COP(=O)(O)OP(=O)(O)OC[C@H]3O[C@@H](n4cnc5c(N)ncnc54)[C@H](OP(=O)(O)O)[C@H]3O)C(O)C2O)C=CC1` (stereo partly specified), the Potency entry was “inactive”.
Still for that read-out and setting: the result for `CC(=O)[C@@]1(O)CC[C@H]2C3CCC4=CC(=O)CC[C@]4(C)C3CC[C@@]21C` (stereo partly specified) reads “inactive”; that for `OC[C@H]1O[C@@H](n2cnc3c(NCCc4ccccc4)ncnc32)[C@H](O)[C@H]1O`, “inactive”.
In the case of `CCCCCCCCCCCCCCC/C=C/[C@@H](O)[C@H](NC(=O)CCCCCCCCCCCCC)OC` (tested in a mixture with another compound), the Potency entry is “inactive”.
Same read-out and setting: with `CNc1ncnc2c1ncn2[C@@H]1O[C@H](CO)[C@H](O)[C@H]1O` the entry was “inactive”; with `NCCNC(=O)c1ccc(Cl)cc1`, “inactive”.
Regarding `NC(=NCCC[C@H](N)C(=O)O)NO`, the Potency result is “inactive”.
Same read-out and setting: the result for `OC[C@H]1O[C@@H](n2cnc3c(Nc4ccccc4)ncnc32)[C@H](O)[C@H]1O` reads “inactive”.
Take `N[C@H](Cc1ccc(O)c(O)c1)C(=O)O`: the Potency result was “inactive”.
Still for that read-out and setting: the result for `NC(=S)c1ccc[n+]([C@@H]2O[C@@H](COP(=O)([O-])OP(=O)(O)OC[C@H]3O[C@@H](n4cnc5c(N)ncnc54)[C@H](OP(=O)(O)O)[C@H]3O)C(O)C2O)c1` (stereo partly specified) reads “inactive”; that for `O=C(O)CC[C@H](NC(=O)c1ccccc1C(=O)O)C(=O)O`, “inactive”.
Still for that read-out and setting: the result for `NCC1OC(O[C@@H]2[C@H](O)[C@@H](OC3C(O)C(N)CC(N)C3OC3OC(CO)C(O)C(O)C3N)O[C@@H]2CO)C(N)C(O)C1O` (stereo partly specified) reads “inactive”.
Regarding `COc1cc(=O)n(C)c2c(OCC(O)C(C)(C)O)cccc12` (stereo unspecified), the Potency result is “inactive”.
On the same count and under the same terms, the result for `C[C@]12CCC(=O)C=C1CC[C@@H]1C2[C@@H](O)C[C@@]2(C)[C@H]1CC[C@]2(O)C(=O)CO` (stereo partly specified) reads “inactive”; that for `CN1C(=O)CCC1c1cccnc1` (stereo unspecified), “inactive”; that for `CC(=O)O[C@H]1C[C@@H]2CCC3C(CC[C@@]4(C)[C@H]3C[C@H]([N+]3(C)CCCCC3)[C@@H]4OC(C)=O)[C@@]2(C)C[C@@H]1[N+]1(C)CCCCC1` (stereo partly specified), “inactive”.
Still for that read-out and setting: the result for `N=C(N)SCCc1cccc(CCSC(=N)N)c1` reads 7.08 µM (active).
